Measured values reported in the supplement of paper PMC9694430.

Legend:
Test in all cases: thermal shift delta Tm vs DMSO control; higher = stronger stabilization (binding)
Settings in all cases: 12.5 µM; protein concentration 2 µM
LOC_OS02G45750-cb003 = tested on: LOC_OS02G45750-cb003
Outline: (§1)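 Compounds dissolved in DMSO were added to purified rice kinase domain constructs, which had been expressed in E. coli, for differential scanning fluorimetry. Each well held 19.5 μl of 2 μM kinase in 100 mM potassium phosphate pH 7.5, 150 mM NaCl, 10% glycerol and 5 × SYPRO Orange. Fluorescence was followed from 25°C to 95°C at a rate of 0.05°C/s. Shifts in Boltzmann-fitted melting temperature are triplicate means relative to DMSO-only protein.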

LOC_OS02G54510-cb004 = tested on: LOC_OS02G54510-cb004
Outline: as §1

LOC_OS03G04050-cb001 = tested on: LOC_OS03G04050-cb001
Outline: as §1

LOC_OS03G12390-cb001 = tested on: LOC_OS03G12390-cb001
Outline: as §1

LOC_OS03G27990-cb004 = tested on: LOC_OS03G27990-cb004
Outline: as §1

LOC_OS03G50450-cb001 = tested on: LOC_OS03G50450-cb001
Outline: as §1

LOC_OS03G50810-cb003 = tested on: LOC_OS03G50810-cb003
Outline: as §1

LOC_OS04G35114-cb001 = tested on: LOC_OS04G35114-cb001
Outline: as §1

LOC_OS04G38480-cb003 = tested on: T1, LOC_OS04G38480-cb003
T1 sequence (whole entry): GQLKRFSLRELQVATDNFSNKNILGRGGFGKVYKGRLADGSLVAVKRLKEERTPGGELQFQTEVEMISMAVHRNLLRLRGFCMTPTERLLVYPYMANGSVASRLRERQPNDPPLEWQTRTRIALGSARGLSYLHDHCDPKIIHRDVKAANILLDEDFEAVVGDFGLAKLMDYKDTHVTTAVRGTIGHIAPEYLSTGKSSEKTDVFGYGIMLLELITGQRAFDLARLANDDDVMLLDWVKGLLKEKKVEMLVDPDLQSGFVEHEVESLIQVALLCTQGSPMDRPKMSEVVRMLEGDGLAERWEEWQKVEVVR
Outline: as §1

LOC_OS04G41100-cb001 = tested on: T2, LOC_OS04G41100-cb001
T2 sequence (whole entry): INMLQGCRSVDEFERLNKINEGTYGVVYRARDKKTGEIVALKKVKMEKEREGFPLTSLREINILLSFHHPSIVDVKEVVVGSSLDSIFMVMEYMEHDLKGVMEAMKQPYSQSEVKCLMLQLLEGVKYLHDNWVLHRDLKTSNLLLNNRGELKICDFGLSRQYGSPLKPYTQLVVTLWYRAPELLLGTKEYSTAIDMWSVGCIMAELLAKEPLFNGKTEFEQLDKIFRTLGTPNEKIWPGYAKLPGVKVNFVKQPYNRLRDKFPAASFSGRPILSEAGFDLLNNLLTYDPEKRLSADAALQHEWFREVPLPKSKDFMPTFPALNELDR
Outline: as §1

LOC_OS04G57630-cb004 = tested on: LOC_OS04G57630-cb004
Outline: as §1

LOC_OS05G07850-cb002 = tested on: LOC_OS05G07850-cb002
Outline: as §1

LOC_OS05G16824-cb004 = tested on: LOC_OS05G16824-cb004
Outline: as §1

LOC_OS05G28520-cb001 = tested on: LOC_OS05G28520-cb001
Outline: as §1

LOC_OS05G30820-cb001 = tested on: LOC_OS05G30820-cb001
Outline: as §1

LOC_OS05G43570-cb004 = tested on: LOC_OS05G43570-cb004
Outline: as §1

LOC_OS06G16330-cb003 = tested on: LOC_OS06G16330-cb003
Sequence of LOC_OS06G16330-cb003 (as listed by the source): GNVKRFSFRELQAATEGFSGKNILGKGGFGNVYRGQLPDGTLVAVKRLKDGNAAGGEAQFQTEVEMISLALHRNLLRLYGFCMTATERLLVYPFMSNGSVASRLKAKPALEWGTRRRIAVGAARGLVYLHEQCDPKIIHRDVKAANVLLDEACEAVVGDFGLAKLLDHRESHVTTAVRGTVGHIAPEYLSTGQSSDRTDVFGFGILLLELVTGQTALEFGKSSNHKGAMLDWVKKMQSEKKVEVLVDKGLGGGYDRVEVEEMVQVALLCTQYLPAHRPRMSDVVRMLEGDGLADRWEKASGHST
Outline: as §1

LOC_OS06G22820-cb001 = tested on: T3, LOC_OS06G22820-cb001
T3 sequence (whole entry): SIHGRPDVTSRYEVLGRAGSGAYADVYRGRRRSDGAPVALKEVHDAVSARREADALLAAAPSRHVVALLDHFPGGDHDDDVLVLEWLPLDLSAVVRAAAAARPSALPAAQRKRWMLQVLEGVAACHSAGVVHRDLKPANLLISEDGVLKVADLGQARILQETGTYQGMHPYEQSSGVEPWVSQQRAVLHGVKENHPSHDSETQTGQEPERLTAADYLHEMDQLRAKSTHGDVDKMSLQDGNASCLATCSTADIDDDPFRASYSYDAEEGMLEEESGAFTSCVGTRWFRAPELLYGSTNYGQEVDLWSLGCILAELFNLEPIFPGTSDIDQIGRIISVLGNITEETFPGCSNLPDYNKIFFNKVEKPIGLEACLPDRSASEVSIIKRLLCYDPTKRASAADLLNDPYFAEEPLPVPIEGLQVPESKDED
Outline: as §1

LOC_OS07G06570-cb004 = tested on: LOC_OS07G06570-cb004
Outline: as §1

LOC_OS07G07230-cb001 = tested on: LOC_OS07G07230-cb001
Outline: as §1

SMILES	thermal shift delta Tm (LOC_OS02G45750-cb003)	thermal shift delta Tm (LOC_OS02G54510-cb004)	thermal shift delta Tm (LOC_OS03G04050-cb001)	thermal shift delta Tm (LOC_OS03G12390-cb001)	thermal shift delta Tm (LOC_OS03G27990-cb004)	thermal shift delta Tm (LOC_OS03G50450-cb001)	thermal shift delta Tm (LOC_OS03G50810-cb003)	thermal shift delta Tm (LOC_OS04G35114-cb001)	thermal shift delta Tm (LOC_OS04G38480-cb003)	thermal shift delta Tm (LOC_OS04G41100-cb001)	thermal shift delta Tm (LOC_OS04G57630-cb004)	thermal shift delta Tm (LOC_OS05G07850-cb002)	thermal shift delta Tm (LOC_OS05G16824-cb004)	thermal shift delta Tm (LOC_OS05G28520-cb001)	thermal shift delta Tm (LOC_OS05G30820-cb001)	thermal shift delta Tm (LOC_OS05G43570-cb004)	thermal shift delta Tm (LOC_OS06G16330-cb003)	thermal shift delta Tm (LOC_OS06G22820-cb001)	thermal shift delta Tm (LOC_OS07G06570-cb004)	thermal shift delta Tm (LOC_OS07G07230-cb001)
CN1CCN(Cc2ccc(NC(=O)Nc3ccc(Oc4ccnc(N)n4)cc3)cc2C(F)(F)F)CC1	5.22 °C	7.6 °C	0.12 °C	1.46 °C	0.06 °C	-0.31 °C	3.62 °C	0.16 °C	2.07 °C	6.72 °C	6.19 °C	11.9 °C	-5.04 °C	0.9 °C	0.74 °C	1.72 °C	5.38 °C	0.66 °C	0.91 °C	-1.04 °C
CO[C@H]1C[C@@H]2CC[C@@H](C)[C@@](O)(O2)C(=O)C(=O)N2CCCC[C@H]2C(=O)O[C@H]([C@H](C)C[C@@H]2CC[C@@H](OC(=O)C(C)(CO)CO)[C@H](OC)C2)CC(=O)[C@H](C)/C=C(\C)[C@@H](O)[C@@H](OC)C(=O)[C@H](C)C[C@H](C)/C=C/C=C/C=C/1C	0.69 °C	-0.04 °C	0.5 °C	-0.26 °C	0.07 °C	0.44 °C	-0.05 °C	-0.13 °C	1.42 °C	0.7 °C	-0.25 °C	0.18 °C	-4.25 °C	0.46 °C	0.38 °C	0.24 °C	-0.27 °C	0.76 °C	0.91 °C	0.12 °C
O=C(Nc1ccc(-c2ccnc(Nc3ccc(N4CCOCC4)cc3)n2)cc1)C1CCCN1 (stereo not given)	0.77 °C	0.47 °C	0.4 °C	1.05 °C	0.29 °C	0.37 °C	0.83 °C	2.26 °C	1 °C	0.45 °C	0.39 °C	8.89 °C	-1.75 °C	0.58 °C	0.48 °C	0.34 °C	2.94 °C	0.34 °C	1.36 °C	0.39 °C
CCCCCCCCCCCCCCCCOP(=O)([O-])OCC[N+](C)(C)C [Miltefosine]	-1.69 °C	-3.98 °C	-6.02 °C	-3.65 °C	-2.36 °C	-1.33 °C	-3.31 °C	-3.53 °C	-0.41 °C	-0.66 °C	-0.37 °C	-1.01 °C	-3.83 °C	-3.02 °C	-0.84 °C	-1.92 °C	-5.12 °C	-0.23 °C	-2.61 °C	-2.12 °C
C=CC(=O)Nc1cccc(Oc2nc(Nc3ccc(N4CCN(C)CC4)cc3OC)ncc2Cl)c1	0.22 °C	0.42 °C	0.85 °C	5.06 °C	1.09 °C	0.52 °C	2.04 °C	0.9 °C	-0.58 °C	0.39 °C	-0.7 °C	8.75 °C	-3.25 °C	0.26 °C	0.41 °C	0.58 °C	-0.17 °C	0.37 °C	0.31 °C	0.24 °C
CC(C)Oc1ccc(-c2nn([C@@H](C)c3oc4ccc(F)cc4c(=O)c3-c3cccc(F)c3)c3ncnc(N)c23)cc1F	-0.54 °C	0.17 °C	0.23 °C	-0.28 °C	0.5 °C	-0.25 °C	0.13 °C	1.09 °C	1.36 °C	0.19 °C	0.05 °C	-1 °C	-4.89 °C	0.51 °C	0.43 °C	0.51 °C	0.01 °C	0.62 °C	1.08 °C	-0.07 °C
